# Assay outcomes as filed in PubChem.
# An excerpt weighted towards active compounds, which were near 4% of everything screened.
# LMP1 NFkB inh: EBV LMP1-driven NF-kappaB luciferase reporter inhibitors, primary screen, cell-based, luminescence, single point; AID 504558, 2011; 0.69% of 350,000 active; LMP1-induced NF-kappaB luciferase reporter cells; inhibition, % at 12.5 µM; in the data active = inhibition above about 41%; inconclusive = no clear call, values can overlap the other calls;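 note: 0% = neutral control wells and 100% = reference inhibitor control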
# MITF TRPM1 HTS: activators of MITF-driven TRPM1 promoter reporter, primary screen, cell-based, SK-MEL-5, luciferase, single point. AID 588334, 2011. activation, % at 12.5 µM. 0.75% of 300,000 active. SK-MEL-5 TRPM1-promoter luciferase, 24 h; % of positive control, neutral wells = 0;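 active = mean activation of at least 80% with every replicate also reaching 80%; inconclusive = mean reaches 80% but some replicate falls short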;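 note: 0% = neutral control wells and 100% = parthenolide positive control wells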
# C2C12 statin: suppressors of statin myotoxicity in C2C12 myotubes, primary screen, cell-based, single point, plate reader; C2C12 myotubes + simvastatin, ATP luminescence, 48 h; scaled: DMSO 0, geranylgeraniol control 100; rescue of ATP level, % at 7.49 µM; 0.78% of 330,000 active; AID 602340, 2012;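 active = mean ATP rescue above about 67%, or every replicate alone reaching that limit, limit read from the data, passing the limit was not always enough; inconclusive = no clear call, values can overlap the other calls; inactive = mean under the limit and some replicate under it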;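 note: myotubes were challenged with 10 µM simvastatin during compound exposure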
# Wnt act: Wnt/beta-catenin pathway activators, primary screen, cell-based, plate reader, single point | Wnt/beta-catenin reporter cell assay, activator | activation, % at 9.35 µM | 1.2% of 300,000 active | AID 743398, 2014; in the data active = activation above about 30%, passing the limit was not always enough; inconclusive = no clear call, values can overlap the other calls;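 note: 0% = neutral control wells and 100% = positive control wells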
# MITF TRPM1 inh: inhibitors of MITF-dependent TRPM1 promoter reporter, primary screen, cell-based, SK-MEL-5, single point, luciferase; inhibition, % at 12.5 µM; SK-MEL-5 TRPM1 promoter luciferase, 24 h; 0.83% of 330,000 active; AID 488899, 2010;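 active = mean inhibition across replicates of 60% or more, whatever share of single replicates reaches that level; inconclusive = some that reach 60%, reason not given; inactive = mean inhibition across replicates below 60%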
# esBAF inh: Bmi1 luciferase reporter increase in mESCs, primary screen, esBAF inhibitor project, mouse ES cells, Bmi1 luciferase knock-in, single point | reporter increase, % at 12.5 µM | 2% of 350,000 active | 24 h; 100% = twice the neutral-well signal; in the data active = activation above about 40%; inconclusive = no clear call, values can overlap the other calls;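 note: 0% = median of the plate's neutral control wells and 100% = double that signal; a rise in the Bmi1 reporter signal indicates esBAF inhibition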
# * hit, by the source's call; ? = inconclusive; · = no result shown.
SMILES,LMP1 NFkB inh,MITF TRPM1 HTS,C2C12 statin,Wnt act,MITF TRPM1 inh,esBAF inh
CCCc1cc(C(=O)N2CCC(N3CCC(C(=O)NC(C)C)CC3)CC2)n(C)n1,-36,-8,7,-4,13,-9
O=C(Nc1ccc(F)cc1F)c1cccc(S(=O)(=O)N2CCCCC2)c1,-1,-2,10,-5,1,-2
COc1ccccc1C(=O)OCC(=O)c1cccc([N+](=O)[O-])c1,-3,10,·,-3,-6,·
COc1ccc(CCNC(=O)C2C3CCC(C3)C2C(=O)O)cc1OC (configuration not stated),6,-11,2,1,12,-4
CO[C@H]1CN(C)C(=O)c2ccc(NS(C)(=O)=O)cc2OC[C@H](C)N(Cc2nccs2)C[C@H]1C,·,·,5,·,·,0
O=C(NC1CCCC1)c1ccc(CS(=O)Cc2ccc(Cl)cc2)o1 (configuration not stated),1,-1,23,-1,4,1
Cc1cc(C)c2sc(N(CCCN(C)C)C(=O)c3ccc(S(=O)(=O)N4CCc5ccccc5C4)cc3)nc2c1,-109,-89,-9,·,89*,-63
O=C(CN1CCOCC1)Nc1cccc(S(=O)(=O)N2CCCCCC2)c1,-8,6,·,-2,-5,·
Cc1cc(C)c(NC(=O)CS(=O)CC(=O)NCCCc2ccccc2)c(C)c1 (configuration not stated),-6,-7,-1,-2,8,-11
N/C(=N\c1nc2ccccc2o1)NC(=O)c1ccccc1Br,-21,85*,6,7,-88,80*
O=C(O)c1cccc(CN2C(=O)SC(Nc3cccc4ccccc34)C2=O)c1 (configuration not stated),0,-9,7,40*,10,-3
C(#CC1CCCC1)c1ccc2c(c1)COc1c3ccccc3nn1-2,-40,119*,4,42*,-118,60*
COc1ccc(N2CCN(C(CNC(=O)c3ccc4c(c3)OCO4)c3cccnc3)CC2)cc1 (configuration not stated),3,-6,22,·,7,-1
CC(NC(=O)c1ccccc1F)c1nnc(SCc2nc3ccccc3c(=O)[nH]2)n1C (configuration not stated),-5,-1,5,-1,4,2
O=C(NCCc1ccccc1)c1noc2c1CCCCC2,-13,107*,29,·,-105,50*
O=C(C[C@H]1CC[C@H]2[C@@H](COC[C@@H](O)CN2C(=O)c2ccc3c(c2)OCO3)O1)NCCN1CCCCC1,·,·,-6,·,·,-5
[O-][n+]1c2ccccc2c2n1CCN1CCOC21c1ccc(Cl)cc1 (configuration not stated),-23,4,4,?,-4,60*
Cc1cnc(CN(C)C(=O)c2ccc3oc(Cc4ccccc4)nc3c2)[nH]1,6,-1,-1,2,1,3
Cc1nc(NC(=O)c2cc3ccccc3o2)ccc1Br,-20,63,-8,14,-65,69*
COc1ccc(C(=O)CNc2ccccc2CO)cc1,-16,52,·,1,-52,·
O=[N+]([O-])c1ccc(NN=Cc2ccc(O)cc2)nc1,-26,44,-7,67*,-36,95*
Cc1[nH]c2ccc(C(=O)NC3CCCC3)cc2c1C,2,·,-5,14,·,28
O=C(c1nnsc1S(=O)c1ccc(Cl)cc1)N1CCOCC1 (configuration not stated),23,-88,-80,-7,88*,-87
Oc1c(Br)cc(Br)cc1/C=N/Nc1ccc(Cl)nn1,45*,-63,-2,0,66*,-62
C[C@@H]1CN([C@H](C)CO)C(=O)Cc2cc(NC(=O)Cc3cn(C)c4ccccc34)ccc2O[C@H]1CN(C)Cc1ccc(Cl)c(Cl)c1,·,·,95*,·,·,11
SMILES,LMP1 NFkB inh,MITF TRPM1 HTS,C2C12 statin,Wnt act,MITF TRPM1 inh,esBAF inh
CC(C)NC(=S)N/N=C/c1sc(N2CCCCC2)nc1-c1cccs1,-16,37,9,·,-34,67*
CN(C)CCCN(C(=O)c1ccc(S(=O)(=O)N2CCc3ccccc3C2)cc1)c1nc2ccc(F)cc2s1,-39,-72,-5,-2,73*,-51
O=C(c1ccc(Cl)cc1)N1CCN(c2ccc(N3CCOCC3)nn2)CC1,-8,·,12,-6,·,6
COc1cccc(-c2cc3onc(-c4ccccc4)c3c(=O)n2C)c1,-16,63,-13,38*,-64,-17
CC(C)OCCCNC1=C(Cl)C(=O)c2ccccc2C1=O,·,·,·,18,·,·
Cc1cc(C)n(CC(=O)O)n1,-4,0,·,-3,-1,-12
O=C(Nc1ccc2nn(-c3ccccc3)nc2c1)c1cccnc1,-16,69,130*,-2,-67,53*
N/C(=N\N=C\c1ccc(Br)o1)c1nonc1N,-26,118*,·,23,-114,·
CSCC(=O)N1CCC(n2nccc2NC(=O)c2ccc3c(c2)OCO3)CC1,-20,30,2,13,-29,58*
COc1cccc(/C=N/Nc2nccnc2Cl)c1O,72*,-64,·,5,59,·
CCCCn1c(SCC(=O)c2ccc(OCC)cc2)nc2cc(S(N)(=O)=O)ccc21,-7,9,29,·,-11,2
COc1ccc(NC(=O)CSc2nccn2Cc2ccco2)cc1,-13,57,4,36*,-59,36
COc1ccc(Cl)cc1NS(=O)(=O)c1c(C)[nH]c(=O)[nH]c1=O,6,10,87*,2,-8,-18
COc1ccc(N2C(=O)/C(=C\c3ccco3)N=C2SCC(=O)N(C(C)C)C(C)C)cc1Cl,21,-17,·,10,22,·
CCc1nc2sc3ccccc3c(=O)c2c(=O)n1Cc1ccco1,7,-7,·,-3,9,·
CN(CC(=O)Nc1ccccc1Br)C(=O)CNC(=O)c1ccc2c(c1)OCO2,-2,2,8,0,-2,0
CCCCOC(=O)Nc1ccc(C(C)C)cc1,-61,·,-40,·,-73,75*
Cc1ccc(-c2nc(SC(C)C(=O)N3CCCC3)n[nH]2)cc1 (configuration not stated),-2,-12,-1,3,14,6
Nc1ccc(Oc2c(Cl)cccc2Cl)nc1,-18,-15,·,-2,-28,·
CC1CN(C(=O)CSc2nc(-c3ccc(F)cc3)cs2)CC(C)O1 (configuration not stated),13,8,·,-3,-7,-4
Cc1ccc(C(=O)NN=Cc2ccc3c(c2)OCO3)cc1,-23,45,-11,9,-38,48*
Cc1c(C(=O)NCc2cccc(Cl)c2)sc(=O)n1Cc1ccc(F)cc1,·,·,18,-3,·,10
COc1ccc(CSc2nncn2C)cc1[N+](=O)[O-],6,-2,·,0,1,·
